Shown are actives, neighbours in structure and some others; about 2.2% of the full set was active somewhere.
GLP1R ag = GLP-1 receptor (human) agonism. HEK293 GLP-1R CRE-luciferase, luminescence, 4-6 h; cells express a hypersensitive GLP-1R form. AID 624172. Potency, µM (top dose mostly 45.6 µM), for the others: top-dose activation, actives largely listed as activators. P43220. 380,000 tested, 0.007% active; further: potency means the concentration at half of the fitted maximal effect; % of control where 0% means no effect
Target sequence (P43220 whole entry, looked up): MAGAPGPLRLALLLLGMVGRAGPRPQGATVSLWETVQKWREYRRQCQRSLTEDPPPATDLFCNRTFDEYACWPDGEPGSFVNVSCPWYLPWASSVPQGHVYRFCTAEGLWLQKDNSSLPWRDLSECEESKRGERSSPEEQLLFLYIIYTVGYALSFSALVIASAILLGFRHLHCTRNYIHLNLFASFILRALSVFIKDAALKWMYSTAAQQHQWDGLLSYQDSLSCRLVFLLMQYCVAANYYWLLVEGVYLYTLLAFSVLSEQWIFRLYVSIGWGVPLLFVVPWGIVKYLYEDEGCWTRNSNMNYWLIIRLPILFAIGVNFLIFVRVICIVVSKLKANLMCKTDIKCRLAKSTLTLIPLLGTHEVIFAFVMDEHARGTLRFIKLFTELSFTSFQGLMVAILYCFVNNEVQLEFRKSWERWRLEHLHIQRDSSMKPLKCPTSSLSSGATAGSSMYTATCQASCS
GLP1R cytotox = cytotoxicity in counter-screen for GLP-1R inverse agonists; HEK293 cAMP-luciferase reporter cells, luminescence, 24 h; Potency, µM (highest dose often 38.3 µM), for the others: at the highest dose activity change, negative = inhibition, hits mostly inhibitors; 410,000 tested, 0.13% active; AID 624418;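 further: loss of luciferase light is scored as toxicity; potency means the concentration at half of the fitted maximal effect; on the % scale 0 is the no-effect control and ±100 the full control effect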
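MLSMR compounds, 24 hr on cells at 37 deg C/5% CO2; luminescence after luciferase reagent (12 min RT). Inhibition counted as the undesired cytotoxic outcome.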
CCT chaperon mod = changes cytosolic chaperonin activity | 360,000 tested, 0.3% active | purified chaperonin ATPase assay, HTRF ADP detection, 30 min | activity change, % (no concentration beside the values), hits read low; in the data active means activity change below about -30%; further: on the % scale 0 is the no-effect control and ±100 the full control effect
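We incubate TRiC, 40 or 20 nM final, with library compounds at 76 uM and 10 uM ATP for 30 min at 37 °C. ADP formed is detected with Transcreener HTRF reagents after 30 min at room temperature.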
GLP1R inv ag = inverse agonists of human GLP-1 receptor; P43220; HEK293 GLP-1R CRE-luciferase, luminescence, 24 h; GLP-1R form is constitutively active; Potency, µM (doses to about 38.3 µM), inactives show at the top dose activity change, negative = inhibition, usual class: inhibitors; 410,000 tested, 1.6% active; AID 624417; further: potency means the concentration at half of the fitted maximal effect; on the % scale 0 is the no-effect control and ±100 the full control effect; nearly all actives have a fitted effect of over 55% in size
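Stable HEK293 clone (constitutively active GLP-1R + cAMP-response luciferase); 200 cells/uL plated, 12 h pre-culture, compound 24 hr, 37 deg C/5% CO2; detection reagent 12 min RT; luminescence.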
MmCpn inh = inhibitors of Methanococcus maripaludis chaperonin TRiC (MmCpn); Potency, µM (doses to about 76.9 µM), without a hit: at the highest dose activity, negative = inhibition, hits mostly inhibitors; 330,000 tested, 0.031% active; purified Mm-Cpn ATPase, ADP Transcreener TR-FRET; further: potency means the concentration at half of the fitted maximal effect; on the % scale 0 is the no-effect control and ±100 the full control effect; nearly all actives have a fitted effect of over 80% in size
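TR-FRET (320 nm excitation; 590 and 665 nm emission) reports ADP made from 10 uM ATP by 25 nM enzyme; compounds were preincubated 10 min, reaction run 30 min, both at 37°C.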
uPA surface inh = inhibitors of cell surface uPA generation. cell surface uPA generation assay, qHTS. Potency, µM (highest dose often 38.3 µM), inactives show at the top dose activity change, negative = inhibition, hits mostly inhibitors. AID 540303. 330,000 tested, 0.31% active; active means well fitted inhibition curve with a large enough effect; inconclusive means small, poorly fitted or top-dose-only effect; inactive means no such curve, though single readings can be large or run the other way; tested in mouse RAW 264.7 cells; further: potency means the concentration at half of the fitted maximal effect; on the % scale 0 is the no-effect control and ±100 the full control effect; nearly all actives have a fitted effect of over 55% in size
Starred values were filed as active, the others as inactive; u = inconclusive; x = no result shown; ! = not active in a repeat. Unless noted, the call rests on the fitted dose curve; in most records, active means well fitted curve in the direction sought with a large enough effect; inconclusive means small, poorly fitted or top-dose-only effect, or another doubt; inactive means no such curve, though single readings can be large; an effect the other way counts as inactive or inconclusive.

SMILES	GLP1R ag	GLP1R cytotox	CCT chaperon mod	GLP1R inv ag	MmCpn inh	uPA surface inh
COc1ccc(-c2nc3ccc(C4=C(C)CC(=O)NN4)cc3[nH]2)cc1	29%	x	x	x	x	x
Oc1ccc(NC(=S)N=Nc2c(O)[nH]c3ccccc23)cc1	0%	u	0	-1%	-3%	-4%
CCSc1ncc(Cl)c(C(=O)N(Cc2ccccc2)Cc2ccco2)n1	x	0%	x	10µM*	x	x
CCOC(=O)C1CCCCN1Cc1cccc(OCc2ccccc2)c1 (stereo not drawn)	-6%	5%	2	10µM*	0%	6%
COc1ccc2ncc3c(-c4ccc(C)c(C)c4)nn(CC(=O)Nc4ccccc4)c3c2c1	x	6%	x	8%	x	x
Cc1c(C)c2cccnc2c2ncccc12	2%	0.89µM*	4	u	-2%	u
COc1ccccc1N1CCN(c2nc3ccccc3n3cnnc23)CC1	x	-7%	x	-22%	x	x
CCC1CCCCN1C(=O)Cn1c(=O)cc(C(F)(F)F)c2c(C)nn(C)c21 (stereo not drawn)	x	0%	x	10µM*	x	x
Cc1onc(-c2ccccc2)c1C(=O)OCC(=O)Nc1ccc(Cl)cc1	0%	-8%	-1	11µM*	1%	-5%
CSc1nc(-c2ccccc2)nc(N2CCCC2)c1C(C)=O	17%	48%	-1	4%	x	x
CC1CCN(S(=O)(=O)c2ccc(C(C)C)cc2)CC1	9%	15%	-3	u	2%	0%
COc1cccc(NC(=O)CN(C)C(=O)CC2CCCC2)c1	5%	-4%	-34*	-7%	x	1%
CCOc1cccc(/C=N/NC(=S)Nc2cc(S(=O)(=O)N3CCOCC3)ccc2N2CCOCC2)c1O	1%	-3%	-1	5µM*	-6%	-8%
Cc1ccc(NC(=O)CN(CCc2ccccc2)S(=O)(=O)c2ccccc2)c(C)c1	x	-6%	x	u	x	x
CN1C2CCC1CC(N(CCc1ccccc1)C(=O)c1ccc(Cl)cc1)C2 (stereo not drawn)	-4%	-1%	2	10µM*	0%	-13%
CCC1C(=NO)C(CC)C(c2ccccc2)NC1c1ccccc1 (stereo not drawn)	0%	u	-2	3.5µM*	1%	4%
CCOc1ccc(-c2nn(-c3ccccc3)cc2C2NC(=O)NC(C)=C2C(=O)OC(C)C)cc1 (stereo not drawn)	-1%	-8%	x	u	x	x
O=C(NCC12CC3CC(CC(C3)C1)C2)c1nn2c(c1Cl)NC(c1ccco1)CC2C(F)(F)F (stereo not drawn)	-9%	-1%	-2	4µM*	0%	4%
C=CC[C@H](CC(=O)N(CCO)Cc1ccccc1)C(=O)N[C@@H](COC(=O)[C@H](CC=C)CC(=O)OC(C)(C)C)Cc1c[nH]c2ccccc12	-2%	0%	0	4%	2%	-26%
CCOC(=O)c1cc(C)n(Cc2cccc(OC)c2OC)c1C	2%	4%	-1	4µM*	-3%	2%
CC(C)OCCCNC(=O)Nc1cccc2ccccc12	-5%	-1%	-2	-27%	-1%	2%
CC1(C(=O)NC2CCN(Cc3ccccc3)CC2)CCN1Cc1ccc(OC(F)(F)F)cc1 (stereo not drawn)	-3%	-15%	0	u	x	x
COc1cccc(C(=O)N2c3ccc(C)cc3C(C)(c3ccccc3)CC2(C)C)c1 (stereo not drawn)	x	-15%	x	u	x	x
CCOC(=O)c1ccccc1NC(=O)c1cncc(Br)c1	0%	5%	-37*	15%	-18%	-1%
CCOC(=O)c1ccc(NC(=S)N(CCCN2CCCC2)Cc2cccs2)cc1	5%	u	-4	2.8µM*	2%	-5%
SMILES	GLP1R ag	GLP1R cytotox	CCT chaperon mod	GLP1R inv ag	MmCpn inh	uPA surface inh
Cc1ccc2c(c1)Oc1ccc(NC(=O)CCCl)cc1C(=O)N2	8%	-30%	-1	u	-11%	8.9µM*
CC(Sc1nnc(CN2CCCC2)n1Cc1ccccc1)C(=O)Nc1ccc(F)cc1 (stereo not drawn)	-5%	0%	1	u	-1%	6%
CCN(CC)c1ccc(CN(C(=O)Cc2coc3ccc(C)cc23)C2CCS(=O)(=O)C2)cc1 (stereo not drawn)	x	-15%	x	u	x	x
O=C(Nc1cccc(S(=O)(=O)N2CCCCC2)c1)Nc1ccc(Cl)cc1Cl	20%	u	1	3.5µM*	1%	-18%
COc1ccc(-c2cc3c(=O)n(CC(=O)NCCCN4CCC(Cc5ccccc5)CC4)ncn3n2)cc1	0%	-1%	-1	2.2µM*	2%	u
CCOC(=O)COc1ccc2c(C)c(CCN(CC)CC)c(=O)oc2c1	-4%	x	x	x	x	x
O=C(CCS(=O)(=O)c1ccc2c(c1)NC(=O)CO2)NCc1ccccc1	-3%	-1%	-64*	-9%	0%	-1%
Oc1c(CN2CCCCC2)cc(Br)c2cccnc12	-2%	u	-1	2.5µM*	0%	u
COc1cc(/C=C/C(=O)c2ccc3c(c2)OCO3)cc(Cl)c1O	9%	391%	1	11µM*	-4%	-10%
CCN(CC)CCCNC(=O)CCC(=O)NNc1nc2ccccc2c2nc(C)nn12	-6%	7.9µM*!	0	-7%	3%	4%
O=C(N/N=C/c1cn(CCOc2ccccc2)c2ccccc12)c1ccncc1	3%	-8%	0	-19%	0%	-6%
CN(C)S(=O)(=O)c1ccc(C(=O)Nc2nnc(-c3ccc4c(c3)CCCC4)o2)cc1	-4%	0%	-4	u	-2%	4.5µM*
COc1ccc(CCNC(=O)CCn2c(=O)c3ccccc3n(Cc3ccccc3F)c2=O)cc1OC	0%	1%	x	-17%	x	x
COC(=O)c1ccc(NC(=O)Cc2coc3cc(C)ccc23)cc1	x	-6%	x	u	x	x
Cc1ccccc1OCC(O)CN1CCN(CC(O)COc2ccccc2C)CC1 (stereo not drawn)	-2%	-6%	-2	8.9µM*	1%	-18%
Cc1cc(Cl)ccc1NC(=O)CN1C(=O)COc2ccc(S(=O)(=O)Nc3ccccc3)cc21	-4%	-14%	x	u	x	x
Cc1ccc(Cl)cc1N1CCN(C(=O)c2ccc(CS(=O)Cc3ccc(Cl)cc3)o2)CC1 (stereo not drawn)	-5%	-17%	3	8.9µM*	3%	0%
COc1ccccc1NC(=O)NN1CCCCC1	7%	-5%	2	u	0%	-2%
COC(=O)c1ccc(NC(=S)NC2CCCCC2C)cc1 (stereo not drawn)	0%	u	0	10µM*	-4%	-4%
CCN1C=C(Cc2ccc(OC)cc2)C2=C(C1)C(c1ccc(OC)cc1)C(C#N)=C(N)O2 (stereo not drawn)	3%	-2%	0	6.3µM*	-5%	-4%
